Where “and” joins values, the source holds several entries; their conditions need not be identical. Equal entries are not always repeated. Records with an inconclusive call do not appear. Where a call stands in place of a potency, no number is given. The source holds several records for some structures; these can differ, active in one and inactive in another. Calls of active or inactive are those of the source. Unless noted, calls follow the shape of the dose curve; as a rule, active = well fitted curve in the direction sought with a large enough effect in the repeat runs; inconclusive = weak or mixed curves; inactive = no such curve, though single readings can be large; an effect the other way counts as inactive or inconclusive.
Assays:
[1] = A CellTox Green Cytotoxicity Assay to monitor cytotoxicity in HepG2 cells - 8 hour (AID 1224890); also: nearly all actives have a fitted effect of over 45% in size; also: potency is read from the fitted curve at half-maximal effect
Summary of the method: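 Continuous culture of HepG2 cells with a membrane-impermeant DNA dye; rising fluorescence marks dead cells. Compound exposure lasted up to 40 h at 37 C, with reads every 8 h from 0 h.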

[2] = qHTS assay to identify small molecule antagonists of the estrogen receptor alpha (ER-alpha) signaling pathway using the BG1 cell line in the presence of 0.1 nM 17-beta-estradiol - cell viability counter screen (AID 1259241); also: nearly all actives have a fitted effect of over 40% in size
Summary of the method: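 Following 5 days in phenol red-free medium with charcoal-stripped serum, VM7Luc4E2 cells received test compounds alongside 0.1 nM 17beta-estradiol (final) at 37C for 22 hr. Live cells were then quantified via protease-substrate fluorescence.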

[3] = qHTS assay to identify small molecule antagonists of the androgen receptor (AR) signaling pathway using the MDA cell line in the presence of 0.5 nM R1881 - cell viability counter screen (AID 1259242); also: nearly all actives have a fitted effect of over 45% in size; also: potency is read from the fitted curve at half-maximal effect
Summary of the method: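 Fluorescence from CellTiter-Fluor, which reports protease activity of live cells, was read 30 min after reagent addition to MDA-kb2 cells that had been incubated 16 hr with compound and 0.5 nM R1881.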

[4] = biological target: Estrogen receptor (Homo sapiens) (UniProt P03372); experiment: qHTS assay to identify small molecule antagonists of the estrogen receptor alpha (ER-alpha) signaling pathway using the BG1 cell line in the presence of 0.1 nM 17-beta-estradiol (AID 1259244); also: nearly all actives have a fitted effect of over 50% in size; also: potency is read from the fitted curve at half-maximal effect
Summary of the method: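 Quantitative high-throughput screen in VM7Luc4E2 cells: compound plus 0.1 nM E2 (final), 22 h, 37C, 5% CO2; ONE-Glo added, 30 min room temperature, luminescence measured.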

[5] = qHTS assay to identify small molecule HDAC inhibitors (AID 1259364); also: top concentration of the series differs between compounds; nearly all actives have a fitted effect of over 45% in size
Summary of the method: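 Endogenous HDAC class I/II activity was measured in wild-type HCT-116 cells by HDAC-Glo luminescence after 2 h compound treatment.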

[6] = qHTS assay to identify small molecule HDAC inhibitors - cell viability counter screen (AID 1259365); also: series mostly up to about 92 µM; nearly all actives have a fitted effect of over 50% in size
Summary of the method: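 HCT-116 wild-type, overnight attachment; 2hr drug exposure, 37C; CellTiter-Glo luminescent ATP readout after 30min RT.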

[7] = qHTS assay to identify small molecule agonists of the sonic hedgehog signaling (Shh) pathway - cell viability counter screen (AID 1259366); also: nearly all actives have a fitted effect of over 50% in size; also: potency is read from the fitted curve at half-maximal effect
Summary of the method: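 Compounds in DMSO were pin-transferred onto 3T3 Gli1-Luc cells that had settled 4hr; plates then stood 24hr at 37C and 5% CO2. One hour before the end, CellTiter-Fluor was added and fluorescence recorded.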

[8] = qHTS assay to identify small molecule antagonists of the sonic hedgehog signaling (Shh) pathway - cell viability counter screen (AID 1259367); also: nearly all actives have a fitted effect of over 55% in size
Summary of the method: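 Cells: 3T3 Gli1-Luc, 2,000/well, 4 hr pre-incubation. Compounds in DMSO, then conditioned medium. Incubation 24 hr, 37C, 5% CO2. CellTiter-Fluor at 23 hr, 1 hr, fluorescence.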

[9] = qHTS assay to identify small molecule agonists of the sonic hedgehog signaling (Shh) pathway (AID 1259368; calls by dose curve;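 also: NIH/3T3-derived 3T3Gli1-Luc cells carrying a stable Gli1-driven firefly luciferase reporter; series mostly up to about 92 µM; nearly all actives have a fitted effect of over 15% in size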)
Summary of the method: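 Luminescent signal was taken as a measure of Gli1-controlled luciferase expression in stably transfected NIH/3T3-derived cells that had been treated for 24 hr with compounds delivered in DMSO.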

[10] = qHTS assay to identify small molecule antagonists of the sonic hedgehog signaling (Shh) pathway (AID 1259369; calls by dose curve; also: nearly all actives have a fitted effect of over 45% in size; also: potency is read from the fitted curve at half-maximal effect)
Summary of the method: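 Screening used 3T3Gli1-Luc cells at 2,000 per well, compounds delivered in DMSO, and conditioned medium as agonist stimulus; plates incubated 24hr at 37 C and 5% CO2 before a 30min luciferase step.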

[11] = biological target: Estrogen receptor beta (Homo sapiens) (UniProt Q92731); experiment: qHTS assay to identify small molecule agonists of the estrogen receptor beta (ER-beta) signaling pathway (AID 1259377; active = well fitted activation curve with a large enough effect in the signal ratio in the repeat runs, not every such curve was filed as active; the % refers to the signal ratio)
Summary of the method: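 qHTS in ER-beta-UAS-bla HEK293T cells: 6 hr settling, then 16 hr compound at 37C, then LiveBLAzer substrate 2 h at RT before fluorescence reading.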

[12] = biological target: Estrogen receptor beta (Homo sapiens) (UniProt Q92731); experiment: qHTS assay to identify small molecule antagonists of the estrogen receptor beta (ER-beta) signaling pathway (AID 1259378; active = well fitted inhibition curve with a large enough effect in the signal ratio in the repeat runs, not every such curve was filed as active; the % refers to the signal ratio)
Summary of the method: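 Antagonist mode: compounds added to beta-lactamase reporter HEK293T ER-beta-UAS cells stimulated with E2 (1nM final), 16 hr at 37C. LiveBLAzer B/G FRET substrate, 2 hours room temperature, fluorescence read-out.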

[13] = qHTS assay to identify small molecule agonists of the estrogen receptor beta (ER-beta) signaling pathway - cell viability counter screen (AID 1259380); also: nearly all actives have a fitted effect of over 30% in size; also: potency is read from the fitted curve at half-maximal effect
Summary of the method: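 Viability of ER-beta-UAS-bla HEK293T cells was determined by CellTiter-Glo luminescence following 16 hr treatment with test compounds at 37C.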

[14] = qHTS assay to identify small molecule antagonists of the estrogen receptor beta (ER-beta) signaling pathway - cell viability counter screen (AID 1259382); also: nearly all actives have a fitted effect of over 55% in size; also: potency is read from the fitted curve at half-maximal effect
Summary of the method: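 Tox21 10K library tested in qHTS format on ER-beta-bla HEK293T cells stimulated with 1nM E2; 16 hr treatment at 37C. Same-well CellTiter-Glo luminescence served as the cell viability measure.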

[15] = biological target: Estrogen receptor (Homo sapiens) (UniProt P03372); experiment: qHTS assay to identify small molecule agonists of the estrogen receptor alpha (ER-alpha) signaling pathway in the presence of an antagonist (AID 1259383; calls by dose curve; also: nearly all actives have a fitted effect of over 15% in size; also: potency is read from the fitted curve at half-maximal effect; as to activation: top concentration of the series differs between compounds)
Summary of the method: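 In VM7Luc4E2 cells, 4,000 per well, compounds at 15 concentrations were co-incubated 22hr at 37C with 10.0nM final ICI-182,780. Luminescence from the stably transfected 4×ERE-luciferase reporter was recorded 30min after ONE-Glo addition.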

[16] = qHTS assay to identify small molecule agonists or antagonists of the thyroid stimulating hormone receptor (TSHR) signaling pathway - wild type cell line counter screen (AID 1259384; calls by dose curve)
Summary of the method: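 Counter screen in untransfected Hek293: compounds (15-point titration, triplicate) plus phosphodiesterase inhibitor Ro20-1724 added after 18 h plating; 30 min RT. Intracellular cAMP via competitive d2/cryptate immunoassay, 1 h incubation.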

[17] = qHTS assay to identify small molecule agonists of the androgen receptor (AR) signaling pathway in the presence of an antagonist - cell viability counter screen (AID 1259379); also: nearly all actives have a fitted effect of over 25% in size; also: potency is read from the fitted curve at half-maximal effect
Summary of the method: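 In MDA-kb2 cells (human breast carcinoma, MMTV-luciferase), compounds at 15 concentrations plus 3.0uM nilutamide; 16 hr, 37C, 0% CO2; CellTiter-Fluor fluorescence read for viability.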

[18] = biological target: Androgen receptor (Homo sapiens) (UniProt P10275); experiment: qHTS assay to identify small molecule antagonists of the androgen receptor (AR) signaling pathway using the MDA cell line in the presence of 0.5 nM R1881 (AID 1259243); also: nearly all actives have a fitted effect of over 50% in size
Summary of the method: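 Inhibition of R1881 (0.5 nM final) induced reporter signal was measured in human MDA-kb2 cells; note the MMTV promoter also responds to GR. Exposure lasted 16 hr at 37C.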

[19] = qHTS assay to identify small molecule phospholipidosis (PLD) inducers (AID 1259344; active = well fitted curve in the direction sought with a large enough effect; an effect the other way counts as inactive or inconclusive)
Summary of the method: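 Phospholipidosis is scored by imaging LipidTOX-stained pits in HepG2 cells exposed to compound for 24 h at 37 C; pit counts and integrated intensities per well and per cell serve as outputs.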

[20] = biological target: Androgen receptor (Homo sapiens) (UniProt P10275); experiment: qHTS assay to identify small molecule agonists of the androgen receptor (AR) signaling pathway in the presence of an antagonist (AID 1259381; calls by dose curve; also: nearly all actives have a fitted effect of over 15% in size)
Summary of the method: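 Here, 15-concentration compound series were pin-transferred onto MDA-kb2 MMTV-luciferase cells already dosed with nilutamide (3.0uM final). After 16hr at 37C, ONE-Glo was added and luminescence read 30min later at room temperature.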

Sequence of Estrogen receptor (Homo sapiens) (P03372 whole entry, looked up): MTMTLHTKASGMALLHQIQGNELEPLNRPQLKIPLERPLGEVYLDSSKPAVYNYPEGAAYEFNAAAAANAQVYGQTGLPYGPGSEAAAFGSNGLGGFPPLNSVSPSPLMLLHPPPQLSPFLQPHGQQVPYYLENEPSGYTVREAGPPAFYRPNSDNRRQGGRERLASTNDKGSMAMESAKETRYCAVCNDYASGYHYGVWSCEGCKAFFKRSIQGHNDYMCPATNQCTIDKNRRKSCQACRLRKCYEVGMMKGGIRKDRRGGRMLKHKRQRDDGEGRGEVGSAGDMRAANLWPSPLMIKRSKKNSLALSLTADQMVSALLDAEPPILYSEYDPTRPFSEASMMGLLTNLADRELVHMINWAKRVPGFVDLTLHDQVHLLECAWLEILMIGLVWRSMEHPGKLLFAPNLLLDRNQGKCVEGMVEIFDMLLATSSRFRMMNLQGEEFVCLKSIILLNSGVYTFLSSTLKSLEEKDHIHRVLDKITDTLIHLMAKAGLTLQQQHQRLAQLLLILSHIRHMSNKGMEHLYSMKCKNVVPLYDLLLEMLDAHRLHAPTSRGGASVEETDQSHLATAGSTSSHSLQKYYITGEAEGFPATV
Sequence of Estrogen receptor beta (Homo sapiens) (Q92731 whole entry, looked up): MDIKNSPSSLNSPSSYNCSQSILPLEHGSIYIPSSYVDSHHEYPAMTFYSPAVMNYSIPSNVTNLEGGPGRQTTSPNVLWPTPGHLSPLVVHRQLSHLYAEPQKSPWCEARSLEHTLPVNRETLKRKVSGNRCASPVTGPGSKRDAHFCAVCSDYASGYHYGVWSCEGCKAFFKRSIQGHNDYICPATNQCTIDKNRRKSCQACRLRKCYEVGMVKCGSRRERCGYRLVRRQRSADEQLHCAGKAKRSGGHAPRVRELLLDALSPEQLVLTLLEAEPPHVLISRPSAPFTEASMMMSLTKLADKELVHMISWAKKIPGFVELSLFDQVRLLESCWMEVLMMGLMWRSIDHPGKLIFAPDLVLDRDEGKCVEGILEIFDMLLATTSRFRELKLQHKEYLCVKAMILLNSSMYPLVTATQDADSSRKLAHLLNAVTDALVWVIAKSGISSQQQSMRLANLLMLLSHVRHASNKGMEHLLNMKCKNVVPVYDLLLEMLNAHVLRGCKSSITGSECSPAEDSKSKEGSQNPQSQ
Sequence of Androgen receptor (Homo sapiens) (P10275 whole entry, looked up): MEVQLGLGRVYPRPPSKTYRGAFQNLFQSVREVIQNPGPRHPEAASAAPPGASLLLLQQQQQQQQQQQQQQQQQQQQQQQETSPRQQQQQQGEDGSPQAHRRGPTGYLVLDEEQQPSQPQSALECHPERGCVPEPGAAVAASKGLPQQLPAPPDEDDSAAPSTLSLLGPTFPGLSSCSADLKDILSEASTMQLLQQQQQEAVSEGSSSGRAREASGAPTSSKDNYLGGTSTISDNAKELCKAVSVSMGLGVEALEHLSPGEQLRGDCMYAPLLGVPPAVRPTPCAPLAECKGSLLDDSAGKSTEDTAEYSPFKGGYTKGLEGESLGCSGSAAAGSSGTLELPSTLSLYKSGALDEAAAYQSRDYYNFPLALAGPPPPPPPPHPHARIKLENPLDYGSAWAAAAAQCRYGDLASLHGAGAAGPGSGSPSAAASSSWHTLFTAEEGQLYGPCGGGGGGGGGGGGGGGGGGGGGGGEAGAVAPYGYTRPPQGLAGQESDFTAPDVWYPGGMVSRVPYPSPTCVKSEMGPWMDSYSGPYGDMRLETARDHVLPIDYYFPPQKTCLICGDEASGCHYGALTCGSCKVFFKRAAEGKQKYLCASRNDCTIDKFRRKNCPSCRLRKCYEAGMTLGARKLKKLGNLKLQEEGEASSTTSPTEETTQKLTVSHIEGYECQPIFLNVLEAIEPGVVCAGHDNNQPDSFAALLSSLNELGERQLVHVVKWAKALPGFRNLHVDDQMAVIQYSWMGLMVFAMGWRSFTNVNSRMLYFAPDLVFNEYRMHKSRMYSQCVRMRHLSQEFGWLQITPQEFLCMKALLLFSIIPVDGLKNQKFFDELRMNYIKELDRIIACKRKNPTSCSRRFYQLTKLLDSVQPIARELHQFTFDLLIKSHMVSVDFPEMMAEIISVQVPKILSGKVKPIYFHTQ

Row | Structure (SMILES) | Potency [1] | Potency [2] | Potency [3] | Potency [4] | Potency [5] | outcome [6] | Potency [7] | Potency [8] | Potency [9] | Potency [10] | Potency [11] | Potency [12] | Potency [13] | Potency [14] | Potency [15] | outcome [16] | Potency [17] | Potency [18] | outcome [19] | Potency [20]
1 | c1ccc(P(c2ccccc2)c2ccccc2)cc1 | inactive | inactive | inactive | inactive | inactive | inactive | inactive | inactive | inactive | inactive and 17.2 µM (active) | inactive | inactive | inactive | inactive | inactive | inactive | – | – | – | –
2 | CCCCC(CC)COC(=O)Cl (configuration not stated) | inactive and 38.9 µM (active) | inactive | inactive | inactive | inactive | inactive | inactive | inactive | inactive | inactive | inactive | inactive | inactive | inactive | inactive | inactive | inactive | – | – | –
3 | CCCCCCCCCCCOC(=O)c1ccccc1C(=O)OCCCCCCCCCCC | inactive | inactive | inactive | inactive | – | inactive | inactive | inactive | inactive | inactive | inactive | inactive | inactive | inactive | inactive | inactive | – | – | – | –
4 | Nc1ccncc1 | inactive | inactive | inactive | inactive | inactive | inactive | inactive | inactive | inactive | inactive | inactive | inactive | inactive | inactive | inactive | inactive | inactive | inactive | inactive | inactive
5 | CC(C)NC(C)C | inactive | inactive | inactive | inactive | inactive | inactive | inactive | inactive | inactive | inactive | inactive | inactive | inactive | inactive | inactive | inactive | inactive | – | inactive | –
6 | CCOC(=O)C(C)OC(=O)c1cc(Oc2ccc(C(F)(F)F)cc2Cl)ccc1[N+](=O)[O-] (configuration not stated) | inactive | inactive | inactive | inactive | inactive | inactive | inactive | inactive | inactive | inactive | inactive | – | inactive | inactive | inactive | inactive | inactive | – | – | –
7 | O=C(Nc1ccc(Br)cc1)c1cc(Br)cc(Br)c1O | inactive and 43.6 µM (active) | inactive | 13.3 µM (active) | 6.83 µM (active) and 10.9 µM (active) | – | inactive | 30.5 µM (active) | – | inactive | 13.7 µM (active) and 13.3 µM (active) | inactive | – | 19.3 µM (active) and 29.8 µM (active) | 24.3 µM (active) | 2.42 µM (active) and inactive | inactive | 21.6 µM (active) and 19.3 µM (active) and 29.8 µM (active) | – | inactive | –

Source: PubChem BioAssay (Tox21)
